# In all, about 55,000 sequences went through this assay and about 3,800 (6.9%) were called active. Cut-off read from the data, not from the text of the source: active = GI50 up to about 1.1 µM and inactive = higher. A selection follows. Potency and affinity values are given separately.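 Dose response: 5 concentrations. Exposure: 48 h. Format: 96-well plates. Endpoint: linear interpolation; highest concentration if not reached. The concentration for 50% growth inhibition is given as GI50.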
# System: CAKI-1
# Assay: NCI tumour cell line growth inhibition, 48 h
row,Substance,GI50
1,"[Bis(aminomethyl)pentamethylenesilane]dichloropaltinum(II), CHEMBL2146202",2.26 µM
2,"[Bis(aminomethyl)tetramethylenesilane]tetrachloropaltinum(IV), CHEMBL2146189",5.92 µM
3,"[Bis(aminomethyl)diethylsilane]tetrachloroplatinum(IV), CHEMBL2146203",4.06 µM
4,"[Bis(aminomethyl)ethylmethylsilane]tetrachloroplatinum(IV), CHEMBL2146192",1.19 µM
5,"CISPLATIN, CHEMBL11359",1.99 µM
6,"[Bis(aminomethyl)dimethylsilane]tetrachloroplatinum(IV), CHEMBL2146190",4.05 µM
7,"[Bis(aminomethyl)dimethylsilane]dichloroplatinum (II), CHEMBL2146201",12 µM
8,"[Bis(aminomethyl)pentamethylenesilane]tetrachloropaltinum(IV), CHEMBL2146204",2.14 µM
9,"mu-(1,7-nanodiamine-N,N')bis-(cis-aminedichloroplatimum (II)), CHEMBL2146215",50.6 µM
10,"[Bis(aminomethyl)tetramethylenesilane]dichloropaltinum(II), CHEMBL2146205",13.6 µM
11,"cis-Bis[[(trimethylsilyl)methyl]amino]tetrachloroplatinum(IV), CHEMBL2146191",11.9 µM
